Assay results reported in PubChem BioAssay (NCI).
Compounds without any hit were thinned out: in the full panel of roughly 83,000, 20% have a hit.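 The test compound was applied at a single concentration to cells in 96-well plates for 48 hours, and percent growth was recorded.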 The source made the active and inactive calls. Rule for the calls: active = growth percent below 10; inactive = the rest.

Columns and labels:
Test in all cases: NCI-60 one-dose screen, 48 h (100 = growth as untreated, 0 = no growth, -100 = all killed)
Conditions in all cases: 10 µM unless noted
[1] = tested on: NCI-H23 lung
[2] = tested on: HOP-62 NSCLC
[3] = tested on: NCI-H460 lung
[4] = tested on: HOP-92 NSCLC
[5] = tested on: NCI-H522 lung
[6] = tested on: A549/ATCC NSCLC
[7] = tested on: 786-0 renal
[8] = tested on: COLO 205 colon
[9] = tested on: NCI-H322M lung

Measured: growth

NC(=O)c1n[nH]n2c1nc(=O)c1c3c(sc12)CCCC3
inactive: [1] 101% | [2] 96.5% | [3] 109% | [4] 91.7% | [5] 102% | [6] 92.7% | [7] 106% | [8] 103%

CC/C(=C(/c1ccc(Cl)cc1)c1ccc(OCCN2CCCCC2)cc1)c1ccc(Cl)cc1
inactive: [1] 61.9% | [9] 93.1% | [2] 86.8% | [3] 79.7% | [5] 65.3% | [6] 73% | [7] 76.7% | [8] 70.4%

CNC(=O)c1cnc(C)nc1-c1cc(C(C)(C)C)c(O)c(C(C)(C)C)c1
inactive: [1] 103% | [9] 104% | [2] 99.9% | [3] 108% | [4] 74% | [5] 83.2% | [6] 95.9% | [7] 88.9% | [8] 105%

COc1cc2c(Oc3ccc(NC(=O)C4(C(=O)Nc5ccc(F)cc5)CC4)cc3F)ccnc2cc1OCCCN1CCOCC1
active: [9] -1.77% | [2] -13.5% | [3] -40.8% | [4] -58.2% | [5] -57% | [6] -77.1% | [7] -75.7% | [8] -71.3%
inactive: [1] 10.1%

COc1ccc2c(CCc3ccc(Cl)cc3)c3[n+](cc2c1OC)CCc1cc2c(cc1-3)OCO2
inactive: [1] 26.1% | [9] 90.4% | [2] 75.8% | [3] 10.6% | [4] 25% | [5] 13.4% | [6] 50.7% | [7] 73.4% | [8] 27.1%

CC(C)=CCc1cc2c(cc1O)C1=C(C(=O)C3=C(C1=O)S(=O)(=O)CCN3)C(C=C(C)C)O2 (stereo not drawn)
active: [1] -35.9% | [9] -76.2% | [2] -52.7% | [3] -50.4% | [4] -11.7% | [5] -50.8% | [6] -42.4% | [7] -12.3% | [8] -69.8%

CC[C@@H]1C(=O)N(C)c2cnc(Nc3ccc(C(=O)NC4CCN(C)CC4)cc3OC)nc2N1C1CCCC1
inactive: [9] 24.9%
active: [1] 8.04% | [2] -20.1% | [3] 8.51% | [4] 7.59% | [5] -14.4% | [6] 3.29% | [7] 8.26% | [8] -54%

C#Cc1cccc(Nc2ncnc3cc4c(cc23)OCCOCCOCCO4)c1
active: [9] 1.86% | [5] 0.957%
inactive: [1] 80.5% | [2] 56.1% | [3] 76.6% | [4] 49.4% | [6] 42.7% | [7] 51.7% | [8] 86.8%

COc1cc2c(cc1OCCCCCN1CCN(c3ncnc4ccccc34)CC1)N=CC1CCCN1C2=O (stereo not drawn)
active: [1] 3.3% | [9] -0.115% | [2] -22.4% | [3] 5.35% | [4] -63.8% | [5] -55.4% | [6] 1.13% | [7] -9.08% | [8] -46.1%

NS(=O)(=O)c1ccc(CCN2C(=O)/C(=C\c3ccc(Cl)cc3)C=C2c2ccc3ccccc3c2)cc1
inactive: [1] 95.4% | [9] 92.4% | [2] 72% | [3] 102% | [4] 94% | [5] 60.9% | [6] 62% | [7] 93.4% | [8] 100%

N#CC1(C#N)C(c2cccs2)NC(c2cccs2)C1(C#N)C#N (stereo not drawn)
inactive: [1] 95% | [9] 98% | [2] 95% | [3] 110% | [4] 113% | [5] 95.9% | [6] 100% | [7] 101% | [8] 106%

CO[C@@H](C(=O)N1Cc2[nH]nc(NC(=O)c3ccc(N4CCN(C)CC4)cc3)c2C1)c1ccccc1
inactive: [1] 36.8% | [5] 12.6% | [6] 19.1% | [7] 10.7%
active: [9] -0.392% | [2] -6.89% | [3] 4.44% | [4] -63.8% | [8] -88.2%

CC/C=C\C[C@H]1C/C=C2/C(=O)C=C[C@@H]2C/C=C\CCCC(=O)O1
inactive: [2] 44.2%
active: [1] -12.5% | [3] -33.7% | [4] -36.6% | [5] -45.1% | [6] -25.2% | [7] -79.9% | [8] -13.1%

CO[C@H](C(=O)N[C@@H](CCCCNC(=O)OCc1ccccc1)C(=O)OC(C)(C)C)[C@@H]1Cc2cc3cc(OC4CC(OC5CC(O)C(O)C(C)O5)C(O)C(C)O4)c(C)c(O)c3c(O)c2C(=O)[C@H]1OC1CC(OC2CC(OC3CC(C)(O)C(O)C(C)O3)C(O)C(C)O2)C(O)C(C)O1 (stereo partly drawn)
active: [1] -42.6% | [2] -15% | [3] -17.6% | [4] -82.6% | [5] -16% | [6] -25.7% | [7] -89.8% | [8] -20.7%
inactive: [9] 20.2%
